A selection: hits, their analogues and other compounds. The true share with any hit is near 4.2%.
Sfp inh: blocks B. subtilis Sfp PPTase activity; Biochemical Sfp PPTase activity, qHTS; Potency, µM, actives largely listed as inhibitors; 310,000 tested, 3.5% active; AID 1490;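 note: the enzyme is Sfp with the accession as filed and its product quenches rhodamine fluorescence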
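Step 1, compound plus 15 nM Sfp-PPTase, 15 min, room temperature. Step 2, add rhodamine-CoA (5 uM) and BHQ-2-YbbR (12.5 uM). Step 3, read 525/598 nm fluorescence at 0 and 30 min.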
12-LOX inh: blocks human arachidonate 12S-lipoxygenase; 580,000 tested, 1.1% active; Potency, µM (titrated, usually from 108 µM), actives largely listed as inhibitors; purified 12hLO, xylenol orange hydroperoxide absorbance; AID 1671190
Target sequence (P18054 whole entry, looked up): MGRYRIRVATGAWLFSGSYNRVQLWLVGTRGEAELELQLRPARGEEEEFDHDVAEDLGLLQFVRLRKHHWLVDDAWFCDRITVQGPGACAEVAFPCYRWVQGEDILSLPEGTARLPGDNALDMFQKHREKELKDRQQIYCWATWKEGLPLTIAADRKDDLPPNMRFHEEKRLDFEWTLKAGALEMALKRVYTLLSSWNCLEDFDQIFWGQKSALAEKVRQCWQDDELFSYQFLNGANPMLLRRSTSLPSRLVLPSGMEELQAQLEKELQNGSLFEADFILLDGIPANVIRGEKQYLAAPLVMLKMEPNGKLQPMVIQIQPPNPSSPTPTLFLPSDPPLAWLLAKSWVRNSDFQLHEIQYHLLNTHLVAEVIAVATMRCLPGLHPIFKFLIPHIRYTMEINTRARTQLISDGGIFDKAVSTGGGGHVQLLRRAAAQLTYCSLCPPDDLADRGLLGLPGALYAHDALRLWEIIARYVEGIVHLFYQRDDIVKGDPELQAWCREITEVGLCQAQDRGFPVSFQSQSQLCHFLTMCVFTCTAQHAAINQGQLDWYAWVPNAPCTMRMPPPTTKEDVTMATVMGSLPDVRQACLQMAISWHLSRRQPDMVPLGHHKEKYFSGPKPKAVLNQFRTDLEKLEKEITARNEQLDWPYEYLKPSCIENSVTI
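Hydroperoxide product was detected by ferrous iron/xylenol orange as the 573 to 405 nm absorbance ratio. Arachidonic acid at 40 uM (final) was turned over for 30 min at room temperature by 150 nM human 12hLO, pH 7.0 Hepes buffer, after 15 min compound preincubation.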
VDR inh: inhibitors of human vitamin D receptor. P11473. VDR-SRC2-3 peptide fluorescence polarization, 2 h. Potency, µM, most hits filed as inhibitors. 400,000 tested, 0.93% active. AID 504847
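Fluorescence polarization assay measuring small-molecule disruption of VDR binding to the coregulator peptide SRC2-3. Compounds were pin-transferred (23 nl) into the reagent mix and incubated 2 h at room temperature before reading.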
PLK1 PBD inh: inhibitors of human PLK1 polo-box domain binding; Potency, µM, actives largely listed as inhibitors; 360,000 tested, 2.8% active; Plk1 PBD binding of FITC phosphopeptide, fluorescence polarization; P53350; note: series mostly up to about 57 µM; nearly all actives have a fitted effect of over 65% in size
Large screens that a line does not name were inactive. Calls come from the whole dose curve; as a rule, active = well fitted curve in the direction sought with a large enough effect; inconclusive = small, poorly fitted or top-dose-only effect, or another doubt; inactive = no such curve, though single readings can be large; an effect the other way counts as inactive or inconclusive.

OC(CNCCc1ccc(C(F)(F)F)cc1)COC(c1ccccc1)c1ccccc1 (configuration not stated)	Sfp inh 56µM, 12-LOX inh 14µM
CCN(CC)C(=O)c1ccc(Oc2ccc([N+](=O)[O-])cc2Cl)cc1	none
CN(C)C(=O)NC(NC(=S)Nc1ccccc1)C(Cl)(Cl)Cl (configuration not stated)	Sfp inh 56µM, 12-LOX inh inconclusive, VDR inh inconclusive, PLK1 PBD inh 12µM
O=C(NN1CCOCC1)c1ccc(Br)s1	none
CCOc1ccc(Nc2c(S(=O)(=O)c3ccc(C)cc3)cnc3ccccc23)cc1	none (no result: Sfp inh, PLK1 PBD inh)
Cc1cccc(N=C2NC(=O)/C(=C/C=C/c3ccco3)S2)c1C	Sfp inh 40µM, 12-LOX inh 10µM, VDR inh inconclusive, PLK1 PBD inh 15µM
CCOC(=O)c1c(NC(=O)OC)sc(C(=O)N(CC)CC)c1C	Sfp inh 22.4µM, PLK1 PBD inh 23.8µM
CCCc1nc2ccc(Br)cn2c1Cc1ccccc1	none (no result: Sfp inh, VDR inh)
CCOc1ccc(C2=CSC3=NCCN23)cc1[N+](=O)[O-]	none
CC(NC(=O)Cn1ccsc1=N)C12CC3CC(CC(C3)C1)C2 (configuration not stated)	PLK1 PBD inh 7.52µM
O=C(O)CCn1cnc2onc(-c3cc(F)cc(F)c3)c2c1=O	12-LOX inh inconclusive (no result: Sfp inh, PLK1 PBD inh)
CCC(CCC(=O)Nc1ccn(-c2ccccc2)n1)C(=O)O (configuration not stated)	none
Cn1c(=O)oc2cc(S(=O)(=O)Nc3ccccc3)ccc21	PLK1 PBD inh 21µM
CC(=O)c1cc2c(cc1NC(=O)CN(C)S(=O)(=O)c1cccs1)OCO2	none (no result: Sfp inh)
O=C(CCn1nnc2ccccc21)Nc1nnc(COc2ccccc2F)s1	none
O=C(O)CCN1C(=O)/C(=C/c2ccc(-c3nc4ccccc4s3)o2)SC1=S	12-LOX inh 40µM, VDR inh inconclusive, PLK1 PBD inh 9.5µM
CCCN(C(=O)CSc1nc2cc(S(=O)(=O)N(CC)CC)ccc2o1)C1CCS(=O)(=O)C1 (configuration not stated)	none (no result: Sfp inh)
CCOC(=O)C1=C(c2ccccc2)N=c2s/c(=C\c3ccco3)c(=O)n2C1c1cccs1 (configuration not stated)	Sfp inh 50µM, 12-LOX inh inconclusive
N#CC1=C(N)NC(SCC(=O)c2ccccc2)=C(C#N)C12CCCC2	Sfp inh inconclusive
O=c1ccc2cc(S(=O)(=O)N3CCOCC3)ccc2o1	none
O=C1CCN(C(=O)[C@@H](Cc2ccccc2)NC(=O)NCCc2ccccc2)CCOCCN1	none (no result: Sfp inh, VDR inh, PLK1 PBD inh)
COc1ccccc1-c1cc(C(F)(F)F)nc(S(=O)(=O)CCCC(=O)NC(C)C)n1	VDR inh inconclusive, PLK1 PBD inh inconclusive
Cc1cc(Cl)ccc1-c1nc(NCc2ccccc2)nc2ccsc12	12-LOX inh 40µM (no result: Sfp inh, VDR inh)
COc1ccc(/C=N/NC(=O)CN(c2ccc(OC)cc2)S(=O)(=O)c2ccccc2)cc1	PLK1 PBD inh 26.7µM
CN(C)S(=O)(=O)c1ccc(-c2csc(N/N=C/c3ccco3)n2)cc1	none
Cc1cc(Cl)c2oc(C(=O)N(C)C3CCOC3)c(C)c2c1 (configuration not stated)	VDR inh inconclusive, PLK1 PBD inh 3.4µM
Cc1ccc(NC(=S)/N=C(\N)Nc2nc(C)c3cc(C)c(C)cc3n2)cc1C	12-LOX inh 35µM, VDR inh inconclusive
CCc1ccc(NC(=O)[C@H](NC(=O)[C@@H]2Cc3ccccc3CN2)c2ccccc2)cc1	PLK1 PBD inh 30µM
Cc1ccc(S(=O)(=O)NC(=O)C2(C)CCN2C(=O)C2(c3ccc(Cl)cc3)CC2)cc1 (configuration not stated)	12-LOX inh inconclusive (no result: Sfp inh, VDR inh)
CN(C)CCCNS(=O)(=O)c1ccc(N2CCC(c3ccc(Cl)cc3)=N2)cc1	Sfp inh inconclusive (no result: VDR inh, PLK1 PBD inh)
CCC/C=N/Nc1nc2ccccc2s1	12-LOX inh 40µM
CCN(CC)CCOc1ccc(C(O)(Cc2ccc(Cl)cc2)c2ccc(C)cc2)cc1 (configuration not stated)	Sfp inh inconclusive, VDR inh inconclusive (no result: PLK1 PBD inh)
CO/N=C(\C(=O)NC1C(=O)N2C(C(=O)OCOC(=O)C(C)(C)C)=C(/C=C\c3scnc3C)CSC12)c1csc(N)n1 (configuration not stated)	VDR inh 35µM (no result: 12-LOX inh, PLK1 PBD inh)
O=C(c1ccccc1)c1c2c(cc3sc4ccccc4[n+]13)-c1cccc3cccc-2c13	Sfp inh inconclusive, 12-LOX inh 32µM, PLK1 PBD inh inconclusive
N#Cc1c(N)sc2c1CCCCCC2	Sfp inh 40µM, 12-LOX inh 35µM
Cc1ccc(C(=O)N/C(=C/c2ccco2)C(=O)Nc2cccc(C)c2)cc1	Sfp inh 35.5µM, 12-LOX inh inconclusive
COC(=O)C1CSc2[nH]c(=O)sc2C1c1ccc(O)c(OC)c1 (configuration not stated)	Sfp inh 56µM, PLK1 PBD inh inconclusive
CC(C)CN1C(=O)/C(=C/c2cccs2)NC1=S	12-LOX inh inconclusive
Fc1ccccc1NC(=S)Nc1cccnc1	none
CCc1c(C)sc(NC(=O)C2CCC2)c1C#N	12-LOX inh 12.6µM (no result: Sfp inh, VDR inh, PLK1 PBD inh)
Cc1nc(-c2ccc(Cl)cc2)sc1C1(C)CC(c2ccc([N+](=O)[O-])cc2)=NO1 (configuration not stated)	none
COc1ccc2cc(C(=O)CS(=O)(=O)c3ccccc3)c(=O)oc2c1	none
S=C(c1ccc2c(c1)OCO2)N1CCN(c2cccc(Cl)c2)CC1	12-LOX inh inconclusive, VDR inh inconclusive, PLK1 PBD inh 9.5µM (no result: Sfp inh)
N#Cc1nc(-c2ccc(F)cc2)oc1N1CCCC1	PLK1 PBD inh 15µM
Cc1ccc(C)n1C1C(=O)N(Cc2ccc(C(C)C)cc2)c2ccc(F)cc21 (configuration not stated)	12-LOX inh 35µM (no result: Sfp inh, VDR inh, PLK1 PBD inh)
CC(=NNc1ccccc1)C(C)=NNc1ccccc1	12-LOX inh 40µM (no result: Sfp inh)
COc1cc(C(=O)NC(c2ccccc2)c2ccccc2)cc(OC)c1OC	12-LOX inh inconclusive
Cc1c(C(=O)NC(C)CCc2ccccc2)cccc1[N+](=O)[O-] (configuration not stated)	PLK1 PBD inh 11.9µM
O=C(COC(=O)c1ccc(Cl)s1)c1ccc[nH]1	none
COCCNC(=S)Nc1cccc2cnccc12	none
COC(=O)[C@]12CCCCC=C1N(CCC1=CCCCC1)C(=O)[C@H](CC(=O)N1CCN(C(=O)C3CC3)CC1)C2	none (no result: Sfp inh, VDR inh)
O=C(c1cccc(F)c1)N1CCC2(CC1)OCC(C(=O)N1CCCC1)N2C(=O)c1ccco1 (configuration not stated)	none (no result: Sfp inh, VDR inh, PLK1 PBD inh)
N#Cc1cc2c(nc1SCC(=O)NCc1ccc3c(c1)OCO3)CCCCC2	none
COc1ccc(OCC(O)CNC(=O)c2c(-c3ccccc3)noc2C)cc1 (configuration not stated)	none
COc1ccccc1-c1ccc(/C=C2/C=C(CC(C)C)OC2=O)o1	Sfp inh 50.1µM, 12-LOX inh inconclusive, VDR inh inconclusive
CCOC(=O)c1cnc2ccc(C)cc2c1Nc1ccc(OCc2ccccc2Cl)cc1	none (no result: Sfp inh, PLK1 PBD inh)
Cc1cc2oc(=O)c(CC(=O)O)c(C)c2c2occ(C(C)(C)C)c12	PLK1 PBD inh 30µM
CCOC(=O)C(C#N)=C1CCN(Cc2ccccc2)CC1	none
COc1ccccc1CNC(=O)CCNS(=O)(=O)c1ccc2[nH]c(=O)oc2c1	PLK1 PBD inh 33.6µM
Cc1ccc2nc(N(CCCN(C)C)C(=O)c3sc4ccccc4c3Cl)sc2c1	Sfp inh 45µM, 12-LOX inh inconclusive
Cc1cc(C(=O)NC2CCCN(Cc3ccc(Cl)cc3)C2)c(C)o1 (configuration not stated)	12-LOX inh 16µM

Compound activity as filed in PubChem.
